The term inhibition denotes the relative decrease from the control value, in per cent.

Among all 1,400 compounds or so, about 50 (4%) were called active. The list is a sample of the results. Unmarked numbers belong to inactive results.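 The calls were made as follows: active = mean inhibition across replicates above about 26% (limit read from the data); inactive = the rest.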

Among the data in PubChem BioAssay AID488856 (Sanford-Burnham Center for Chemical Genomics, 2010) are inhibition values, retold here.

Chain of Caspase-3 (Homo sapiens) (P42574 whole entry, looked up): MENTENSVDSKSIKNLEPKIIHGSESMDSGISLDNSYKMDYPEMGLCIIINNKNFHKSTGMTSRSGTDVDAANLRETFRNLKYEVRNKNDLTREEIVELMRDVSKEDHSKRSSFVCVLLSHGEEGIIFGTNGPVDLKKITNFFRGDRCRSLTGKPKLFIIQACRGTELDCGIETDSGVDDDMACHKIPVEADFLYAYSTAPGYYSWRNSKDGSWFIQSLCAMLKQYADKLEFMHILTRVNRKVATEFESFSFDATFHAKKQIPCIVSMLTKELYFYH

This test addresses Caspase-3 (Homo sapiens) (UniProt P42574). As to the kind of experiment: CASP3 inhibitor validation, counterassay for project on UBE2N polyubiquitination blockers, biochemical, one dose (AID 488856).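 Also: plate controls were DMSO with caspase-3 for no effect and DMSO wells lacking enzyme for full effect.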 The note with it: Recombinant caspase-3, Caspase-Glo 3/7 luminescence, 60 min; at 20 µM; hits give high values.
Take `NC(=O)NC(CC(=O)NNC(=O)c1ccccn1)c1ccc(Cl)cc1` (stereo not drawn): the inhibition was -0.9%.

Consider `CCC(C(=O)NC1CCCC1)N(C(=O)c1snc(C(N)=O)c1N)c1ccc2c(c1)OCCO2` (stereo not drawn), for which the inhibition is 1.4%.

`CC(=O)NC(=S)NNC(=O)c1ccc(Br)cc1`: the inhibition is 6.4%.

On to `Cc1c(CN2CCC(CO)(CCOc3ccccc3)CC2)[nH]c2ccc(Cl)cc12`, for which the inhibition was -3.8%.

With `CCN(CC)CCC(c1cc(OC)c(OC)c(OC)c1)c1c(OC)cc(OC)c2c(-c3ccccc3)cc(=O)oc12` (stereo not drawn), the inhibition was -2%.

In the case of `COc1ccc(-c2sc3ccccc3c2-c2ccc(OCCN3CCOCC3)cc2)cc1`, the inhibition was 0.1%.

As for `O=S(=O)(c1ccc(NC(=S)NN=C(C2CC2)C2CC2)cc1)N1CCOCC1`, the inhibition was 3.2%.

As to `CCOC(=O)N1CCN(C(=O)Cc2ccc(-n3c(=S)[nH]c4ccccc4c3=O)cc2)CC1`, the inhibition was -0.5%.

Take `CCOc1ccc2nc(N(CCCN(C)C)C(=O)c3ccc(C(=O)c4ccccc4)cc3)sc2c1`: the inhibition was 3.4%.

For `Cc1ccc(C(C(=O)NCC2CCCO2)N(C(=O)c2snc(C(N)=O)c2N)c2ccc(C(C)C)cc2)o1` (stereo not drawn), the inhibition was -0.8%.

As for `CSCCC(NC(=O)c1ccc(Cl)cc1Cl)C(=O)NNC(=O)c1csc(N2CCOCC2)n1` (stereo not drawn), the inhibition is 1.1%.

As for `Cc1ccc(C(=O)N/C(=C/c2ccc(-c3cccc([N+](=O)[O-])c3)o2)C(=O)NCCCN(C)C)cc1`, the inhibition is -0.7%.

As for `c1ccc2c(CCN3CCNC[C@H]3Cc3cccc4ccccc34)cccc2c1`, the inhibition was 5%.

Regarding `COc1ccc(C(CNC(=O)c2cccc(NS(=O)(=O)c3ccc(C)c(F)c3)c2)N2CCCC2)cc1` (stereo not drawn), the inhibition is 0.9%.

Turning to `CN(C)CCCN(C(=O)c1ccc(S(=O)(=O)N2CCCCCC2)cc1)c1nc2ccc(Br)cc2s1`, the inhibition was 0.1%.

For the compound `COc1ccc(/C=N\NC(=O)c2sc(N)nc2C)cc1OC`, the inhibition is 23%.

For the compound `Cc1ccc(NC(=O)c2cnc(SCC(=O)NCC3CCCO3)n(C)c2=O)cc1` (stereo not drawn), the inhibition was 96.8% (active).

For `CCOC(=O)c1cccc(NS(=O)(=O)c2c(C(=O)N3CCCCCC3)c(C)n(C)c2C)c1`, the inhibition is -2.7%.

On to `COc1cccc2sc3cc(NCC[C@@H]4CCCN4C)ccc3c(=O)c12`, for which the inhibition is 63.1% (active).

Take `O=c1cc(CO)oc(C(Nc2cccc(C(F)(F)F)c2)c2ccccn2)c1O` (stereo not drawn): the inhibition was -1.4%.

As for `COc1ccnc2c1c(=O)n(Cc1cccc(F)c1)c(=O)n2C`, the inhibition is -0.3%.

On to `Cc1ccccc1C(=O)OC1OC(=O)C(Cl)=C1Nc1ccccc1` (stereo not drawn), for which the inhibition was -0.3%.

In the case of `CCN(CC(=O)NCc1cccs1)C(=O)c1cccc(S(=O)(=O)Nc2ccccc2OC)c1`, the inhibition was -1.4%.

Take `CCOc1ccc(N(C(=O)c2snc(C(N)=O)c2N)C(C(=O)NCC2CCCO2)c2c[nH]c3ccccc23)cc1` (stereo not drawn): the inhibition is -4.2%.

In the case of `Cc1ccc(NC2=C(Cl)C(=O)OC2OC(=O)c2ccccc2C)cc1` (stereo not drawn), the inhibition is 0.6%.

`COc1ccccc1-c1sc2ccccc2c1-c1ccc(C(C)=O)cc1`: the inhibition was 12.1%.

Regarding `Cc1cc(C)c(NC(=O)C[N+](C)(C)CC(O)COc2cccc3ccccc23)c(C)c1` (stereo not drawn), the inhibition is -2.3%.

Regarding `CCCCCCCCCCOC(=O)Cn1c(COc2cccc(OC)c2)[n+](C)c2ccccc21`, the inhibition was 3.3%.

In the case of `CCOCCCNC(=O)c1cn(CC(C)C)c(=O)c2c1c1ccccc1n2C`, the inhibition is -2.3%.

Regarding `CCN(CC)CCNC(=O)c1ccc(NC(=O)c2cc(-c3ccncc3)nc3ccccc23)cc1`, the inhibition is -3.4%.

Turning to `COC(=O)c1cc(-c2cccs2)nc2ccccc12`, the inhibition was -2.9%.

Turning to `CCN1C(=NCc2ccc(OC)cc2)N[C@@H](CCc2ccccc2)[C@H](C(=O)NCc2ccc(OC)cc2)[C@H]1C`, the inhibition is -3.2%.

Turning to `COc1ccc(C(CNC(=O)c2ccc(S(=O)(=O)Nc3ccccc3F)cc2)N(C)C)cc1` (stereo not drawn), the inhibition was 2.2%.

As to `Cc1cccc(-c2nc3ccc(C(=O)NCCN4CCN(C)CC4)cc3nc2-c2cccc(C)c2)c1`, the inhibition was -4%.

Regarding `CCCCN(CCCC)CCC(O)c1cc2c(Cl)cc(Cl)cc2c2cc(C(F)(F)F)ccc12` (stereo not drawn), the inhibition is 3.4%.

With `O=c1c2c(nc3n1CCCCC3)sc1c(O)cccc12`, the inhibition is 77.2% (active).

In the case of `COc1ccc(-c2nnc3ccc(SCc4ccccc4)nn23)cc1`, the inhibition was -6.5%.

Take `C=C1c2c(Cl)ccc(O)c2C(O)=C2C(=O)[C@]3(O)C(O)=C(C(N)=O)C(=O)[C@@H](N(C)C)[C@@H]3[C@@H](O)C12` (stereo partly drawn): the inhibition is 1.1%.

As for `CC1CN(C(=O)CCC(=O)NCCCN2CCC(Cc3ccccc3)CC2)c2cc(Cl)ccc2O1` (stereo not drawn), the inhibition is 0.6%.

In the case of `O=C(COC(=O)Cn1cnc2ccccc2c1=O)NCc1ccccc1Cl`, the inhibition is -0.6%.

As to `Cn1c(C(=O)NCCCN2CCN(c3cccc(Cl)c3)CC2)cc2c(=O)n(C)c3ccccc3c21`, the inhibition is 1.8%.

On to `C#CCOCCOCCOCCNc1nc(N2CCN(C(=O)CCCCCCCCCCNC(=O)[C@H]([C@@H](C)CC)n3cc(CCCCN=C(N)N)nn3)CC2)nc(N2CCN(C(=O)CCCCCCCCCCNC(=O)[C@H](CO)n3cc(CCCSC)nn3)CC2)n1`, for which the inhibition is -0.7%.

As to `O=c1cc(CO)oc(C(Nc2cccc([N+](=O)[O-])c2)c2ccccn2)c1O` (stereo not drawn), the inhibition is 1.9%.

Turning to `NC[C@H](Cc1ccccc1)NCCc1cc(C(F)(F)F)cc(C(F)(F)F)c1`, the inhibition is -2.6%.

Consider `Cc1ncc(CO)c(/C=N/NC(=O)c2cccc(S(=O)(=O)N3CCCC3)c2)c1O`, for which the inhibition is -0.5%.

In the case of `C#CCOCCOCCOCCNc1nc(N2CCN(C(=O)C(Cc3ccc(O)cc3)n3cc(C(N)CC(C)C)nn3)CC2)nc(N2CCN(C(=O)C(Cc3ccc(O)cc3)n3cc(C(N)C(C)CC)nn3)CC2)n1` (stereo not drawn), the inhibition is 0.7%.

`CC1(C)Cc2ccccc2-c2[nH]c(=S)[nH]c(=O)c21`: the inhibition is 2.3%.

As for `CCOC(=O)c1ccc(NC(=O)c2nc[nH]c2C(=O)NCc2ccccc2)cc1`, the inhibition was 1.9%.
